Screening results deposited in PubChem BioAssay by National Center for Advancing Translational Sciences (NCATS).
Sfp PPTase inh – blocks B. subtilis Sfp PPTase activity. 310,000 tested, 3.5% active. Q9F4F7. Biochemical Sfp PPTase activity, qHTS. Potency, µM, for the others: largest response in the series, negative = inhibition, usual class: inhibitors. AID 1490;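 also: the enzyme is Sfp with the accession as filed and its product quenches rhodamine fluorescence; 0% = enzyme reaction without inhibitor and -100% = no enzyme wells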
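Fluorescence-quenching assay with 15 nM Sfp, 5 uM rhodamine-CoA and 12.5 uM BHQ-2-labelled ybbR peptide in pH 7.6 Hepes/MgCl2 buffer. Enzyme was pre-incubated with compound for 15 min at room temperature. Rate was taken from the 30-min fluorescence change (525/598 nm).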
BAZ2B block – BAZ2B (human) inhibition. Q9UIF8. AID 504333. AlphaScreen BAZ2B-H3K14Ac peptide displacement. Potency, µM (titrated, usually from 114 µM), without a hit: at the top dose activity change, negative = inhibition, actives largely listed as inhibitors. 360,000 tested, 4.4% active; also: % is scaled to controls: 0 for no effect and ±100 for the full control effect; nearly all actives have a fitted effect of over 60% in size
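Multi-concentration screen (max 110 uM) measuring displacement of acetylated histone H3 peptide from BAZ2B by AlphaScreen, using 50 nM protein, 50 nM peptide and 10 ug/mL streptavidin donor plus Ni-chelate acceptor beads.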
TDP1 inh – blocks human tyrosyl-DNA phosphodiesterase 1. recombinant TDP1, AlphaScreen DNA substrate cleavage. Potency, µM (series often up to 130 µM), for inactives: top-dose activity change, negative = inhibition, actives largely listed as inhibitors. 350,000 tested, 0.28% active; also: % is scaled to controls: 0 for no effect and ±100 for the full control effect; nearly all actives have a fitted effect of over 40% in size
Target sequence (Q9NUW8 whole entry, looked up): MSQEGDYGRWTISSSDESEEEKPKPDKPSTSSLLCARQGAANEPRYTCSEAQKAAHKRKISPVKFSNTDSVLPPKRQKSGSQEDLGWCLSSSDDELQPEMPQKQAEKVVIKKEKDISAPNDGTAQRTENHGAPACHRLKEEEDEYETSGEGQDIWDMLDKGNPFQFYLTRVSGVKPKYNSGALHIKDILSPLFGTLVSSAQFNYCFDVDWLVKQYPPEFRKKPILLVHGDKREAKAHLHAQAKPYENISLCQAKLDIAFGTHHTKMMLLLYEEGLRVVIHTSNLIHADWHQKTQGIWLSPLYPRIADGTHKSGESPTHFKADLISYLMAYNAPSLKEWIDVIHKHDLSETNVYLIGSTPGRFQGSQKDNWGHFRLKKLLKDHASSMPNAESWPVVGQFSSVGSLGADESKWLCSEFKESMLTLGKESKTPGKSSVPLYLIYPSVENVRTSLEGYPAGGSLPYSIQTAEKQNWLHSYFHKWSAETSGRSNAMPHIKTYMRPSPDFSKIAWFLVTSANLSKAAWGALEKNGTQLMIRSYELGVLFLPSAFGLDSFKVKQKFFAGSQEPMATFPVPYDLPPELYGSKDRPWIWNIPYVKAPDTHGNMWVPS
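Here, a 5' biotin and 3' phosphotyrosine-FITC DNA oligonucleotide reports Tdp1 activity: intact substrate bridges AlphaScreen beads, while cleavage leaves a 3' phosphate and drops signal. All incubations at room temperature.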
JMJD2A Tudor inh – JMJD2A Tudor domain (human) inhibition. O75164. AlphaScreen JMJD2A-Tudor / H3K4me3 peptide binding. Potency, µM (titrated, usually from 114 µM), for inactives: at the highest dose activity change, negative = inhibition, most hits filed as inhibitors. 390,000 tested, 4.4% active; also: % is scaled to controls: 0 for no effect and ±100 for the full control effect; nearly all actives have a fitted effect of over 50% in size
G9a block – G9a (human) methyltransferase inhibition; Potency, µM (top dose mostly 102 µM), inactives show at the highest dose activity, negative = inhibition, most hits filed as inhibitors; G9a H3K9 monomethylation, AlphaScreen, 2 h; Q96KQ7; 350,000 tested, 8.8% active; also: % is scaled to controls: 0 for no effect and ±100 for the full control effect; nearly all actives have a fitted effect of over 75% in size
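AlphaScreen detection with an anti-monomethyl H3K9 antibody quantified product after a 2 h room-temperature reaction containing 500 nM biotinylated H3K9 peptide, 20 µM SAM and 20 nM enzyme, which had been preincubated 15 min with compound.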
HP1b chromo inh – blocks HP1-beta chromodomain binding to methylated histone tails; AlphaScreen HP1-beta / biotin-H3K9me3 peptide binding; Potency, µM (highest dose often 114 µM), for the others: top-dose activity change, negative = inhibition, hits mostly inhibitors; 390,000 tested, 0.56% active; AID 540317; P83916; also: nearly all actives have a fitted effect of over 70% in size
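AlphaScreen: HP1-beta (50 nM) preformed 30 min with biotin-H3(1-18)K9me3 peptide (50 nM) in PBS pH 7.4, 0.01% Tween-20. Compound added for 30 min at RT, then streptavidin donor/nickel chelate acceptor beads (10 ug/mL) for 30 min.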
Active calls of the source: *; ? = inconclusive; . = no result given; ! = a repeat was not active; [ ] = remark or other dose. The list is not random: actives were taken first. Their share in the collection is about 12%. Calls follow the shape of the dose curve; as a rule, active = well fitted curve in the direction sought with a large enough effect; inconclusive = small, poorly fitted or top-dose-only effect, or another doubt; inactive = no such curve, though single readings can be large; an effect the other way counts as inactive or inconclusive. Potency is read from the fitted curve at half-maximal effect.

SMILES	Sfp PPTase inh	BAZ2B block	TDP1 inh	JMJD2A Tudor inh	G9a block	HP1b chromo inh
O=C(N/C(=C\c1ccco1)C(=O)N1CCCC1)c1ccccc1	-11%	-2%	.	-6%	40µM*	13%
CCOc1ccccc1CNCc1c(C(=O)O)n(Cc2ccc(F)cc2)c2cc(C)ccc12	.	-6%	0%	-16%	-8%[59 µM]	-2%
O=[N+]([O-])c1cccc(Cl)c1N1CCOCC1	-9%	-9%	1%	-21%	14%	-12%
C[C@@](Cc1ccccc1)(NC(=O)CN)c1ccccc1	-4%	.	6%	.	-4%[12.7 µM]	.
Cc1nn(Cc2ccc(F)cc2)c(Cl)c1/C=N/NC(=O)c1ccccc1	18%	-12%	-8%	11%	-19%	21%
CCOc1cc(C2C(C#N)=C(N)OC(C)=C2C(C)=O)cc(Br)c1O (centres undefined)	7%	?	2%	89µM*	?	-17%
Cc1ccc(Cn2c(C(C)NC(=O)c3ccccc3)nc3ccccc32)cc1 (centres undefined)	.	17%	5%	-15%	-1%[59 µM]	76%
COC(=O)CN1C(=O)N(c2ccccc2)C(N(O)C(=O)Nc2ccccc2)C1(C)C (centres undefined)	-4%	-39%	2%	?	40µM*	18%
NC[C@H](O)c1ccc(O)c(O)c1	?	?	2.2µM*!	7.9µM*	9.5µM*	-8%
CC(=O)c1cccc(NC(=O)C(C)OC(=O)CCn2c(C)csc2=O)c1 (centres undefined)	.	0%	0%	-18%	19%[12.7 µM]	41%
Cc1cc(C)c(NC(=O)C2=COCCO2)c(C)c1	.	-5%	-6%[0.505 µM]	-12%	8%	-1%
COc1ccc(CCNC(=O)c2cc3c(=O)n4cccc(C)c4nc3s2)cc1OC	24%	10%	-12%	-4%	28µM*	16%
Cc1ccc(-c2nc3sc(C#N)c(N)n3c(=O)c2C#N)cc1	-10%	-16%	-8%	-5%	.	54%
N#CC(C#N)=C1c2cc(S(=O)(=O)NCCO)ccc2-c2ccc(S(=O)(=O)NCCO)cc21	56µM*	-17%	.	-9%	.	66%
CN(C)c1ccc(-c2nc(-c3cc4cc(Cl)ccc4oc3=O)cs2)cc1	.	-1%	5%	-3%	5%[59 µM]	28%
CCOc1ccc(NC(=O)c2ccc(NC(=O)Cc3n[nH]c(=O)c4ccccc34)cc2)cc1	-3%	-14%	0%	1%	56µM*	20%
COc1ccccc1CNC(=O)C1CCC(CNS(=O)(=O)c2cccc3cccnc23)CC1 (centres undefined)	8%	-2%	-3%	-12%	4%[0.0925 µM]	21%
CN(CC(=O)Nc1ccc(Cl)cc1)S(=O)(=O)c1cccc2cccnc12	12%	9%	4%	-14%	45µM*	54%
CCCCc1cc(=O)oc2cc(OCc3nn[nH]n3)ccc12	-8%	-1%	7%	-1%	56µM*	18%
CCOC(=O)COc1ccc2nsnc2c1Cl	16%	6%	5%	-10%	13%[2.33 µM]	37%
Cc1cc(NC(=O)c2ccoc2C)no1	-27%	-1%	-5%	-33%	5µM*	13%
Cc1ccc(S(=O)(=O)NNC(=O)c2ccncc2)cc1[N+](=O)[O-]	-4%	-30%	3%	4µM*	50µM*	21%
Cc1cccc(NC(=O)C(C)SCc2nc3sc4c(c3c(=O)[nH]2)CCCC4)n1 (centres undefined)	.	1%	-5%	-19%	56µM*	30%
C/C(=N/Nc1ccc(C)cc1)C1(C)N(O)C(C)(C)C(c2ccco2)=[N+]1[O-] (centres undefined)	-14%	?	5%	-34%	7.1µM*	10%
CN1C(=O)C(C)(C)c2cc(S(=O)(=O)N3CCCC3C(=O)NCc3ccccc3Cl)ccc21 (centres undefined)	11%	12%	.	-14%	.	76%
SMILES	Sfp PPTase inh	BAZ2B block	TDP1 inh	JMJD2A Tudor inh	G9a block	HP1b chromo inh
CC(=O)c1ccc(N2CCN(C(=O)CCC(=O)c3cccs3)CC2)cc1	16%	-3%	5%	-22%	12%	78%
CCCS(=O)(=O)c1c(S(=O)(=O)CCC)c2cc(C(C)(C)C)ccn2c1C(=O)c1ccc(C)cc1	.	-25%	6%	-25%	?	3%
Cc1ccc(N(Cc2ccccc2)C(=O)c2ccc(Cl)c(S(=O)(=O)N3CCOCC3)c2)cc1	.	-6%	0%[0.505 µM]	-19%	-49%	19%
Cc1ccc(OCC(=O)Nc2ccccc2OCc2cc(=O)n3ccccc3n2)cc1C	.	11%	3%	-10%	8%[59 µM]	10%[57 µM]
CC(C)N(C(=O)CSc1nnc(CN2CCCCCC2=O)n1-c1ccccn1)C(C)C	-3%	-27%	5%	89µM*	?	?
CCn1c(=O)n(CC)c2cc(N3CCCC3)c(NC(=O)c3ccccc3F)cc21	-16%	?	9%	56µM*	40µM*	?
O=C1OC(Nc2ccc3c(c2)OCO3)c2ccccc21 (centres undefined)	56µM*	40µM*	1%	50µM*	?	?
CCOc1ccccc1CN(CCc1ccc2c(c1)OCO2)Cc1ccccn1	?	35µM*	3%	3.2µM*	5µM*	?
O=C1C2C3CCC(C3)C2C(=O)N1c1ccc2ccccc2c1 (centres undefined)	13%	-6%	.	-1%	-1%	35%
CC(C)OCCCNC(=O)c1ccc2c(c1)S(=O)(=O)c1ccccc1C2=O	15%	-20%	2%	-16%	22%	28%
CCOc1c(Br)cc(Br)cc1/C=C1\SC(N)=NC1=O	-12%	?	1%	25µM*	.	10%
Cc1c(C)n(Cc2ccccc2)c2ccc(C(=O)OCCCN(C)C)cc12	7%	-12%	3%	40µM*	9%	?
CCCN1CCC(NC(=O)Nc2ccc([N+](=O)[O-])cc2)CC1	11%	-2%	-3%	-13%	5%[12.7 µM]	8%
O=C(c1ccc(F)cc1)N1CCCCC(S(=O)(=O)c2ccccc2)C1=O (centres undefined)	79µM*	-1%	1%	-5%	?	30%
COc1ccc(C2C(C#N)=C(N)OC(C(C)(C)C)=C2C#N)cc1OC (centres undefined)	6%	-2%	6%	-4%	20%	33%
O=C(CCNNC(=O)c1ccncc1)NCc1ccccc1	-27%	5%	-4%	3%	10µM*!	42%
CC(C)OC(=S)N/C(=N\S(=O)(=O)c1ccccc1)c1ccccc1	14µM*	0%	3%	-34%	11µM*	-5%
CC(C)c1ccc(CN(Cc2ccco2)c2cnc(S(C)(=O)=O)nc2C(=O)Nc2ccccc2)cc1	.	?	4%	?	?	4%
